# Mtb UGM inh – M. tuberculosis UGM enzyme inhibitors, primary screen, biochemical, fluorescence polarization, single point; purified UGM, fluorescence polarization probe displacement; UDP-galactopyranose mutase (Mycobacterium tuberculosis (strain ATCC 25618 / H37Rv)), …; inhibition, % at 10 µM; 0.06% of 320,000 active; in the data active = inhibition above about 10%, passing the limit was not always enough; inconclusive = no clear call, values can overlap the other calls
# Mtb hypoxia inh – PubChem AID 1159583 | M. tuberculosis hypoxia-regulated fluorescent reporter, fluorescence | fluorescence inhibition, % (test concentration not listed) | 0.1% of 300,000 active; in the data active = fluorescence inhibition mostly above about 23%, no sharp cut-off; inactive = mostly below about 17%
# VHR inh abs – VHR1 phosphatase inhibitors, primary screen, biochemical, absorbance, uHTS; 0.52% of 290,000 active; Dual specificity protein phosphatase 3 (Homo sapiens), P51452; recombinant VHR phosphatase, pNPP absorbance; inhibition, % at 13.3 µM; in the data active = inhibition above about 50%
# Target sequence (P51452 whole entry, looked up): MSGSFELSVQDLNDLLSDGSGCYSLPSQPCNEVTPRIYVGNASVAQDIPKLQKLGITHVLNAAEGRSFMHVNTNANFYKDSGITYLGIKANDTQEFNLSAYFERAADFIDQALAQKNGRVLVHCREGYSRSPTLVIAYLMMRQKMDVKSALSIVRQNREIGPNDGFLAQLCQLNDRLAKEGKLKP
# Mtb bLac sens – beta-lactam sensitization of Mtb H37Rv, H37Rv; inhibition, % at 25 µM; M. tuberculosis H37Rv growth with meropenem, percent inhibition; AID 434955, 2010; 0.27% of 330,000 active; call rule not given here;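 note: growth measured after seven days incubation then overnight dye step; 0% = bacteria only wells and 100% = bacteria with antibiotic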
# Rv3671c inh – Rv3671c serine protease inhibitors, primary screen, biochemical, fluorescence polarization, M. tuberculosis H37Rv | P9WHR9 | 0.048% of 320,000 active | inhibition, % at 5.96 µM; in the data active = inhibition above about 38%;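 note: extracellular domain of Rv3671c used as enzyme; 0% = enzyme with DMSO and 100% = no enzyme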
# Target sequence (P9WHR9 whole entry, looked up, the tested form may be a part): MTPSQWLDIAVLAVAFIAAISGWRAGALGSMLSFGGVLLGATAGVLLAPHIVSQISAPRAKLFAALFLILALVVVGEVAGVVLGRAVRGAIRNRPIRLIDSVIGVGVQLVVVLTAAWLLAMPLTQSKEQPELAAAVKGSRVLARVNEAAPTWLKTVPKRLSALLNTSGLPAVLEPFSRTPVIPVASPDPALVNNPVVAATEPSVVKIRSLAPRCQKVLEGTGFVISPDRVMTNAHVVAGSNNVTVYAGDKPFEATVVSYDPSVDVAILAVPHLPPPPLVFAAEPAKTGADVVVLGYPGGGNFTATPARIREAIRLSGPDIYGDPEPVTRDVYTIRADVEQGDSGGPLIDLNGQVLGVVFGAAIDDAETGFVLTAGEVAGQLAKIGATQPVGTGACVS
# An asterisk follows results filed as active; ? = inconclusive; nt = no result given. Shown are actives, neighbours in structure and some others; about 0.59% of the full set was active somewhere.
SMILES,Mtb UGM inh,Mtb hypoxia inh,VHR inh abs,Mtb bLac sens,Rv3671c inh
COc1ccc(NS(=O)(=O)c2ccc(N3CCOCC3)c(N)c2)cc1,-1.6,28.5*,nt,14.9,-6.6
Cc1ccnc(NC(=O)c2ccc(COc3c(F)c(F)cc(F)c3F)o2)c1,1.5,9.4,58.2*,-7.0,-8.9
c1ccc(CSCc2ccccc2)cc1,-2.0,nt,nt,-8.8,0.1
O=C(OCC(=O)c1ccccc1Br)c1ccccn1,1.3,nt,-4.9,-4.0,2.6
CCN1CCc2c(C#N)c(NCc3ccccc3)nc(N(CC)CC)c2C1,2.0,17.7,55.6*,98.2,2.5
O=C(NN=Cc1sc(N2CCOCC2)nc1-c1ccccc1)c1ccccc1F,nt,-11.0,nt,nt,nt
Cc1cc(C)n(-c2n[nH]c(C)c2[N+](=O)[O-])n1,-0.5,-0.6,15.1,7.4,-1.6
COc1ccc(CN(C)C(=O)COC(=O)c2cc([N+](=O)[O-])ccc2N2CCCC2)c(OC)c1OC,0.3,21.8*,nt,-2.6,-13.0
COc1ccccc1N1CCN(C2CCCN(C(=O)CCC(=O)N(C)C)C2)CC1 (stereo unspecified),10.3*,14.9,72.3,0.8,-9.2
O=C(Nc1ccccc1F)C(=Cc1sc(N2CCOCC2)nc1-c1ccccc1)C(=O)Nc1ccccc1F,11.6*,-4.4,-1.0,-4.4,-1.0
C=CC(=O)Nc1ccc(Br)cc1,-2.3,nt,10.5,-3.3,-3.5
CN1CC=C2C(C#N)=C(N)C(C#N)(C#N)C(CCc3ccccc3)C2C1 (stereo unspecified),2.3,12.9,6.2,-7.2,-6.8
Cc1ccccc1OCC(=O)NCCNC(=O)c1ccccn1,0.1,15.0,54.4*,1.0,-8.0
CCNC(=O)COC(=O)CCC(=O)c1cccs1,0.6,6.0,4.3,7.8,-8.8
O=C(Nc1cccc(Cl)c1)c1cc(N=Nc2ccc([N+](=O)[O-])cc2Cl)ccc1O,4.8,70.1*,35.5,10.0,12.9
Clc1cccc(Cl)c1Cn1nnc(N2CCCC2)n1,0.6,35.5*,8.7,0.3,-0.5
Cc1cc(OC(C)C(=O)NCCCN2CCOCC2)ccc1Cl (stereo unspecified),1.8,-9.1,50.2*,-4.7,-8.8
Cc1ccc(S(=O)(=O)c2nc(S(C)(=O)=O)sc2N2CCCCCC2)cc1,6.1,-2.0,-22.8,-2.7,-6.9
Cn1cc(C=NO)nc2c(=O)n(-c3ccccc3)c(=O)nc1-2,nt,38.5*,nt,nt,nt
NNc1ccc2nnc(C(F)(F)C(F)(F)C(F)(F)F)n2n1,1.5,1.9,-7.7,0.5,7.1
COc1ccc(OC(=O)c2ccncc2)cc1,2.8,-1.4,34.3,-9.2,-4.1
CCOC(=O)[C@H](CCc1ccccc1)N[C@@H](C)C(=O)N1C(C(=O)O)C[C@@H]2CCC[C@@H]21 (stereo partly specified),1.1,nt,nt,0.5,0.8
CC(C)(C)C(=O)NC1(C(F)(F)F)NC(=O)N(CCc2ccccc2)C1=O (stereo unspecified),-1.5,-3.9,-10.3,-11.2,-5.7
Cc1ccc(NC2c3ncccc3C(=O)N2Cc2ccco2)c(C)c1 (stereo unspecified),-0.4,6.5,24.4,1.2,6.0
CSc1ncccc1C(=O)OCC(=O)c1ccc[nH]1,-0.4,22.3*,nt,-8.0,-3.0
SMILES,Mtb UGM inh,Mtb hypoxia inh,VHR inh abs,Mtb bLac sens,Rv3671c inh
CC1CCC2C(C)C(=O)OC3OC4(C)CCC1C32OO4 (stereo unspecified),2.4,81.4*,nt,4.6,0.1
CCCc1nnc(NC(=O)c2c(O)c3cccc4c3n(c2=O)CC4)s1,3.1,56.0*,-1.0,100.1,2.9
S=C(Nc1ccc(N2CCOCC2)cc1)Nc1ccc2nc(-c3ccco3)c(-c3ccco3)nc2c1,-1.4,nt,50.3*,48.4,-5.0
Cn1c(SCCC(=O)O)nnc1-c1ccncc1,-1.8,-5.6,4.4,-6.8,1.1
CN1CCCN(C(=O)c2ccc(Br)cc2)CC1,-2.5,-2.1,34.8,-6.7,4.1
CN(C(=O)COC(=O)c1cc([N+](=O)[O-])ccc1N1CCCC1)C1CCS(=O)(=O)C1 (stereo unspecified),2.6,-0.7,51.2*,2.4,-1.6
CC1CCCCN1CCCNC(=O)CN1C(=O)c2cccnc2Oc2ccccc21 (stereo unspecified),0.9,0.2,55.6*,?,1.9
O=C(Nc1ccc(Br)cn1)c1ccc(Cl)s1,0.4,-4.2,52.0*,4.1,-19.2
COC(=O)c1ccc(C(=O)OC)c(NC(=O)COC(=O)c2ccc(OC)c(OC)c2OC)c1,-3.0,-7.0,19.2,-5.3,9.6
Cc1ccc(S(=O)(=O)NN=Cc2cccc([N+](=O)[O-])c2)cc1,nt,5.5,nt,nt,nt
CCCCn1c(=O)c(C(=O)Nc2ccccc2S(N)(=O)=O)c(O)c2ccccc21,3.5,2.7,4.5,-6.0,-12.4
Cc1cccc(OCC(=O)NCCNC(=O)c2ccncc2)c1,-0.5,14.3,59.7*,-4.2,-9.1
O=c1[nH]c(C2CCN(S(=O)(=O)c3ccc(S(=O)(=O)NC4CC4)cc3)CC2)nc2c1nnn2Cc1ccccc1,-0.4,7.5,-17.1,2.7,-2.8
COCc1nnc(NS(=O)(=O)c2ccc([N+](=O)[O-])cc2)s1,1.6,64.8*,-2.2,8.6,0.4
CCN1/C(=C/c2ccc3cc(C)ccc3[n+]2CC)Sc2ccccc21,-10.7,nt,-3.8,100.3,-9.4
O=C(Nc1cccc(S(=O)(=O)NC2=NCCC2)c1)c1cc(-c2ccco2)nc2ccccc12,0.6,-20.1,51.7*,14.5,7.1
O=C1/C(=C/c2ccccc2)SC(=S)N1CCCC(=O)N1CCCCC1CCO (stereo unspecified),0.2,8.3,51.2*,7.2,-8.5
COc1ccccc1N1C(=O)C2C(C(=O)c3ccccc3)=NN(c3ccccc3)C2C1=O (stereo unspecified),-1.4,6.1,20.6,-3.9,7.3
O=C(O)c1cc(O)ccc1-c1ccc(O)cc1,-1.0,2.5,5.9,-8.2,-0.7
COc1ccc(Cl)cc1N(CC(=O)Nc1ccccc1C(=O)N1CCCC1)S(C)(=O)=O,-0.8,6.4,57.6*,9.3,0.0
COC(=O)C1C[C@@]2(O)C(O)C(O)C(O)CC2N1Cc1ccc(C(F)(F)F)cc1 (stereo partly specified),nt,9.6,nt,nt,nt
Cc1ccc(S(=O)(=O)N(C)CC(=O)Nc2ccccc2)cc1,-0.2,-3.5,28.5,-12.3,7.3
Cc1ccc(CNC(=O)c2ccccc2NC(=O)CN2CCN(C)CC2)cc1,5.4,15.8,56.2*,5.7,4.6
Cc1cc(C)nc(NS(=O)(=O)c2ccc(NC(=O)Cc3ccc(F)cc3)cc2)n1,-0.3,12.6,53.9*,-22.4,-2.5
O=C(NC(=S)NNC(=O)c1cnccn1)c1ccc(Cl)cc1,5.6,35.0*,-11.7,6.4,2.6
SMILES,Mtb UGM inh,Mtb hypoxia inh,VHR inh abs,Mtb bLac sens,Rv3671c inh
COc1cccc(C2=NOC(C(=O)N3CCc4ccccc4C3)C2)c1 (stereo unspecified),-1.4,nt,55.2*,?,-3.1
O=C(OCC(=O)c1ccc(Cl)cc1Cl)c1ccccn1,-3.3,30.2*,nt,3.6,6.2
CN(C)C(CNc1ccc(S(C)(=O)=O)cc1[N+](=O)[O-])Cc1ccccc1 (stereo unspecified),-1.0,3.6,56.5*,4.0,-2.3
COc1ccc(N=Nc2nc3cc(Br)c(Br)cc3n2C)c(OC)c1,34.3*,7.1,2.6,67.9,16.3
COc1ccc(C(=O)N=C2SC3CS(=O)(=O)CC3N2c2ccccc2)cc1OC (stereo unspecified),-1.6,5.4,52.3*,-10.6,-6.2
CC[C@@]1(O)C(=O)OCc2c1cc1n(c2=O)Cc2cc3c(CN(C)C)c(O)ccc3nc2-1,33.5*,5.8,nt,-0.4,6.3
